Measurements: ChEMBL document CHEMBL3988442, “University of Dundee, Small-Polar-MMV Screening Library” (2021)
Screen size: about 48,000 compounds; about 13,000 (27%) showed an effect of 50% or more. The list shows a part of the results.

System: Wolbachia pipientis
Test: Anti-Wolbachia Cell-Based Screen
Type: functional
Design: scale not given: in the data most compounds retested in dose-response had high values
Conditions: 5 µM

First: CCCn1nc2c(cc1=O)CN(Cc1nnc(C3CC3)o1)CC2
Second: CCCN1CCCn2nc(CNC(=O)CC(C)n3ccnc3C)cc2C1 (stereo unspecified)
The “Percent Effect” value of the first is higher: 20.46% for the first, -9.141% for the second.

Compared with Cc1cc(F)ccc1N1CCCC(NS(=O)(=O)CCCF)C1=O (stereo unspecified), CCN(CC)S(=O)(=O)CCNc1ncnc2cc(F)c(F)cc12 is higher in “Percent Effect” value: -6.348% for the first, 0.3954% for the second.

Going from Cn1c(SCC(O)COCc2ccccc2Cl)nnc1C1CC1 (stereo unspecified) to CNc1cncc(C2CCCN2Cc2ccccc2OCC(=O)O)n1 (stereo unspecified), the “Percent Effect” value rises from -19.68% to -10.59%.

Compared with COc1ccc(F)c(CN2CCCC(O)(CNCc3ccon3)C2=O)c1 (stereo unspecified), COc1cccc(CN2CCCC2c2ccc[nH]2)c1 (stereo unspecified) is higher in “Percent Effect” value: -2.252% for the first, 13.97% for the second.

Compared with CC(C)N(C)C(=O)c1ccc(Cl)c(NC(=O)CCN2C(=O)CCC2=O)c1, Cc1c(NC(C)C(C)C)cccc1C(=O)NCc1ccnn1C (stereo unspecified) is higher in “Percent Effect” value: -4.274% for the first, 9.043% for the second.

Compared with CC(=O)NCCC(=O)NCc1cccnc1-n1cnc2ccccc21, O=C(COCc1ccccc1)Nc1ccccn1 is lower in “Percent Effect” value: -3.508% for the first, -24.26% for the second.

First: CCOC(=O)Cn1cnc2nc3n(c2c1=O)CCC3
Second: CCOC(=O)Cn1c(=O)c(OCC)nc2cnccc21
The “Percent Effect” value of the first is lower: -20.3% for the first, 100.3% for the second.

First: CCOC(=O)N1CCN(C(=O)Cn2ccc3ncccc3c2=O)CC1
Second: CCc1ncc(C(=O)N2CCN(c3cnn(C)c(=O)c3)CC2)cn1
The “Percent Effect” value of the first is lower: -21.73% for the first, -4.796% for the second.

Compared with CN(Cc1nccn1C)S(=O)(=O)Cc1cccc(C#N)c1, COC(=O)C(CNC(=O)Nc1nncs1)Cc1cccc(C)c1 (stereo unspecified) is lower in “Percent Effect” value: 6.063% for the first, -9.936% for the second.

First: O=C(c1csc(C2CC2)n1)N1CCCCC1Cn1cccn1 (stereo unspecified)
Second: O=C(c1csc(C2CC2)n1)N1CCCC1Cn1cccn1 (stereo unspecified)
The “Percent Effect” value of the first is lower: 99.33% for the first, 109.4% for the second.

First: COCc1nc(C(=O)N2CCCCC2Cn2cccn2)cs1 (stereo unspecified)
Second: COc1cccc(CN(C(=O)Nc2nncs2)C2CCC(O)CC2)c1 (stereo unspecified)
The “Percent Effect” value of the first is lower: 0.9161% for the first, 4.875% for the second.

First: NC(=O)CCn1cc(CNCc2csc(N)n2)c2ccccc21
Second: COCc1nc2ncc3c(=O)n(-c4ccccc4OC)ccc3n2n1
The “Percent Effect” value of the first is lower: -0.3339% for the first, 126.9% for the second.

Compared with Cc1ccccc1CN1CCC[C@H]1c1nc(-c2cncnc2N)no1, Cc1ccccc1CN1CCCC1c1cncc(Nc2nncs2)n1 (stereo unspecified) is higher in “Percent Effect” value: -17.12% for the first, 132.3% for the second.

Going from Cc1cccc(CN2CCCC2c2cncc(Nc3nncs3)n2)c1 (stereo unspecified) to COc1cccc(CN2CCCC2c2cncc(Nc3nncs3)n2)c1 (stereo unspecified), the “Percent Effect” value rises from 111.5% to 147.7%.

First: O=c1c2cnc(N3CCCCC3)nc2ccn1-c1ccccc1F
Second: Cc1ccccc1-n1ccc2nc(N3CCCC3)ncc2c1=O
The “Percent Effect” value of the first is higher: 37.48% for the first, -4.338% for the second.

First: COCc1nc2ncc3c(=O)n(-c4ccc(C(C)=O)cc4)ccc3n2n1
Second: COCc1nc2ncc3c(=O)n(-c4ccc(OC)cc4)ccc3n2n1
The “Percent Effect” value of the first is lower: 38.7% for the first, 103.2% for the second.

First: O=c1c2cnc(N3CCCC3)nc2ccn1-c1cccc(F)c1
Second: O=c1c2cnc(N3CCCC3)nc2ccn1-c1cccc(C(F)(F)F)c1
The “Percent Effect” value of the first is lower: -1.705% for the first, 0.9271% for the second.

First: CCOc1ccc(-n2ccc3nc(N4CCCC4)ncc3c2=O)cc1
Second: COCc1nc2ncc3c(=O)n(-c4cccc(OC)c4)ccc3n2n1
The “Percent Effect” value of the first is lower: -8.321% for the first, 97.73% for the second.
